Laboratory results from PubChem BioAssay (NCI).
The panel holds about 83,000 compounds, 20% with a hit somewhere; the sample as a whole holds those more often.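 Note: values are percent growth. 100 is the growth of untreated cells, values between 100 and 0 indicate rising inhibition; between -100 and 0 indicates cell death.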 Activity calls are given as the source filed them. Rule for the calls: active = growth percent below 10; inactive = the rest.

test system: SW-620 colon; assay: NCI-60 one-dose screen, 48 h (100 = growth as untreated, 0 = no growth, -100 = all killed); settings: 10 µM unless noted

Structure (SMILES) | growth
CCOC(=O)N1CCN(CCCCOc2ccc(C(C)(C)CC)cc2)CC1 | 101% (inactive)
Cc1cc(C)nc(NC(N)=NCCc2ccccc2)n1 | 32.2% (inactive)
O=C1C=C(C(O)c2ccc(O)cc2)C(=O)c2ccccc21 (configuration not stated) | 97.4% (inactive)
CCCC(=O)N1CCCCC1CC (configuration not stated) | 93.8% (inactive)
O=[N+]([O-])c1ccc(/C=N\Nc2ccccc2)cc1 | 79.9% (inactive)
Nc1nc(N)c2nc3c(nc2n1)CCCCCCCCCC3 | 34.3% (inactive)
NC(=O)[C@@H]1CC2CCC1C2 (some centres not stated) | 94% (inactive)
C[N+](C)(CCCCCC[N+](C)(C)C1c2ccccc2-c2ccccc21)C1c2ccccc2-c2ccccc21 | 106% (inactive)
O=C(c1ccccc1)C(CN1CCOCC1)c1ccccc1 (configuration not stated) | -45.2% (active)
CC(C)(C)CC(C)(C)c1ccc(OCCOCC[N+](C)(C)CC(=O)[O-])cc1 | 101% (inactive)
O=C(N/N=C\c1c(O)ccc2ccccc12)C1CC1 | 51.7% (inactive)
COc1cc2nc(Cl)nc(Nc3cccc(C(=O)/C=C/c4ccc(F)cc4)c3)c2cc1OC | 2.24% (active)
O=[N+]([O-])c1cccc(/C=N\Nc2ccccc2)c1 | 71.3% (inactive)
Oc1ccccc1/C=N\NC(=S)Nc1ccc(F)cc1 | 41.5% (inactive)
O=C1c2ccccc2C(=Cc2ccccc2)c2ccccc21 | 12.6% (inactive)
O=C(/C(=C(\C(=O)c1ccccc1)c1ccccc1)c1ccccc1)c1ccccc1 | 38.5% (inactive)

Structure (SMILES) | growth
Nc1c(Cl)cc(N=Nc2ccccc2)cc1Cl | 88.8% (inactive)
Oc1cccc2oc(=S)[nH]c12 | 108% (inactive)
O=C(O)c1cccc2c1Cc1cc([N+](=O)[O-])ccc1-2 | 103% (inactive)
Cn1cc(-c2csc(-c3cn(CCCN4CCCCC4)c4ccc(Br)cc34)n2)c2cccnc21 | -74.3% (active)
O=C(O)c1cccc2c1C(=O)N(c1ccc3c(c1)Cc1ccccc1-3)C2=O | 105% (inactive)
Cc1ccc2c(c1)c1nc3cc(C)c(C)cc3nc1n2CCN(C)C | 12.5% (inactive)
O=[N+]([O-])c1ccc(N/N=C(\C(=N/Nc2ccc([N+](=O)[O-])cc2[N+](=O)[O-])c2ccccc2)c2ccccc2)c([N+](=O)[O-])c1 | 72.8% (inactive)
OCC12CCCC(CO)(COC1)C2O (configuration not stated) | 97.1% (inactive)
O=C(NC1=CC(=O)c2ccccc2C1=O)c1ccccc1 | -56.2% (active)
COc1c(N)c2c(c([N+](=O)[O-])c1OC)C(=O)OC2 | 106% (inactive)
CC1c2ccccc2N(S(=O)(=O)c2ccccc2)C1C (configuration not stated) | 72.7% (inactive)
COc1ccc(/C=C/C(=O)c2ccc([N+](=O)[O-])cc2)cc1 | 111% (inactive)
c1ccc(C2Cc3ccccc3C2=NC2CCCCC2)cc1 (configuration not stated) | 119% (inactive)
O=C(CI)Nc1ccc(O)c2ccccc12 | -68.9% (active)
[B-][N+](CC)(CC)c1ccccc1 | 109% (inactive)
CC(C)(C)c1ccc(OCCCCCCCN2CCNCC2)cc1 | -31.9% (active)
